In PubChem BioAssay (Tox21):
Results filed as inconclusive are left out. Where a call stands in place of a potency, no number is given. Values without a mark were called inactive. Activity calls are given as the source filed them. Unless noted, the call rests on the fitted dose curve.

How the values were obtained:
[1] = qHTS assay to identify small molecule agonists of the vitamin D receptor (VDR) signaling pathway - cell viability counter screen (AID 743224; active means well fitted curve in the direction sought with a large enough effect in the repeat runs; an effect the other way counts as inactive or inconclusive; further: nearly all actives have a fitted effect of over 50% in size; further: potency means the concentration at half of the fitted maximal effect)
Summary of the method: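 Counter screen for cytotoxicity: VDR-bla cells at 2,000 cells/well, 16 h compound exposure, then CellTiter-Glo luminescence after the beta-lactamase measurement.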

[2] = qHTS assay to identify small molecule antagonists of the vitamin D receptor (VDR) signaling pathway - cell viability counter screen (AID 743225; active means well fitted curve in the direction sought with a large enough effect in the repeat runs; an effect the other way counts as inactive or inconclusive; further: nearly all actives have a fitted effect of over 50% in size; further: potency means the concentration at half of the fitted maximal effect)
Summary of the method: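 HEK293T VDR-bla; cpd + 1a,25-(OH)2D3 3 nM final, 16 h 37C/5% CO2; B/G FRET substrate 2 h RT; then CellTiter-Glo 30 min RT, luminescence.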

[3] = qHTS assay to identify small molecule agonists of the NFkB signaling pathway - cell viability counter screen (AID 1159515); further: nearly all actives have a fitted effect of over 55% in size; further: potency means the concentration at half of the fitted maximal effect
Summary of the method: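 Counter screen run alongside the NFkB-bla agonist assay: ME-180 reporter cells exposed to compounds for 5 hr, then lysed with CellTiter-Glo in the same wells. Luminescence, read after 30 min, reflects viable cells.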

[4] = qHTS assay to identify small molecule agonists of the endoplasmic reticulum stress response signaling pathway (AID 1159516; active means well fitted activation curve with a large enough effect in the signal ratio in the repeat runs, not every such curve was filed as active; the % refers to the signal ratio)
Summary of the method: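 For this screen, HeLa cells stably carrying beta-lactamase under the ER stress response element received test compounds, positive controls or DMSO for 5 hr at 37 C; B/G FRET substrate was then added and dual-wavelength emission recorded.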

[5] = qHTS assay to identify small molecule agonists of the endoplasmic reticulum stress response signaling pathway - cell viability counter screen (AID 1159517); further: series mostly up to about 61 µM; nearly all actives have a fitted effect of over 50% in size
Summary of the method: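 Cpd-treated ESRE-bla HeLa (5 hr, 37 C) → LiveBLAzer 2 hr RT → CellTiter-Glo 30 min RT → luminescence.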

[6] = qHTS assay to identify small molecule antagonists of the retinoid-related orphan receptor gamma (ROR-gamma) signaling pathway - cell viability counter screen (AID 1159520; active means well fitted curve in the direction sought with a large enough effect in the repeat runs; an effect the other way counts as inactive or inconclusive; further: nearly all actives have a fitted effect of over 50% in size; further: potency means the concentration at half of the fitted maximal effect)
Summary of the method: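 Tet-on ROR gamma CHO cells (1,000/well) were plated 4 hr, given compounds in DMSO for 2 hr at 37 C, then induced with 1 uM final doxycycline for 16 hr. Viability was read as ATP by CellTiter-Glo luminescence after 30 min.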

[7] = molecular target: Nuclear receptor ROR-gamma (Homo sapiens) (UniProt P51449); test: qHTS assay to identify small molecule antagonists of the retinoid-related orphan receptor gamma (ROR-gamma) signaling pathway (AID 1159521; active means well fitted curve in the direction sought with a large enough effect in the repeat runs; an effect the other way counts as inactive or inconclusive; further: nearly all actives have a fitted effect of over 50% in size; further: potency means the concentration at half of the fitted maximal effect)
Summary of the method: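 Cells were plated, rested 4 h at 37 C, exposed to compounds for 2 h, then given 1 uM final doxycycline hyclate to induce RORγ expression. After 16 h, ONE-Glo luminescence from the ROR response element reporter was measured.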

[8] = qHTS assay to identify small molecule agonists of the AP-1 signaling pathway - cell viability counter screen (AID 1159525); further: nearly all actives have a fitted effect of over 55% in size
Summary of the method: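 Each titration point was normalised to DMSO and tetra n-octyl ammonium bromide controls. The read was Cell Titer Glo luminescence after 30 min at RT, following 5 h compound exposure of ME-180 AP-1-bla cells at 37 °C.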

[9] = qHTS assay to identify small molecule agonists of the AP-1 signaling pathway (AID 1159526)
[10] = molecular target: Retinoic acid receptor RXR-alpha (Homo sapiens) (UniProt P19793); test: qHTS assay to identify small molecule agonists of the RXR signaling pathway (AID 1159527); further: nearly all actives have a fitted effect of over 35% in size
Retinoic acid receptor RXR-alpha (Homo sapiens), sequence (P19793 whole entry, looked up): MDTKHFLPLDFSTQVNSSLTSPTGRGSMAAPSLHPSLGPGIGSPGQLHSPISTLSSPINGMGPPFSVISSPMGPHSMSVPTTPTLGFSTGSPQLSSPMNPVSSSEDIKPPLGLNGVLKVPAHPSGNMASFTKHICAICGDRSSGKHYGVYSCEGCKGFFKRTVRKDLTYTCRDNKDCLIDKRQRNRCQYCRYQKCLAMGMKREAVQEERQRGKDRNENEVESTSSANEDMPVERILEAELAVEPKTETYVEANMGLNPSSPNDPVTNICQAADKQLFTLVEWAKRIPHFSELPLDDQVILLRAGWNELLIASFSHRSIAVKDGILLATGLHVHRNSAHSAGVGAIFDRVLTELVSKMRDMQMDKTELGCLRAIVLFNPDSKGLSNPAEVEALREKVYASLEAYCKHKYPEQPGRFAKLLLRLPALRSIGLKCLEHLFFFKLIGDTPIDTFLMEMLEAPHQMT
Summary of the method: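 Cells plated at 2,000/well, rested 5 hr at 37 C, pin-dosed with DMSO compound solutions, incubated 16 hr, then loaded with B/G FRET substrate for 2 hr at RT before dual-emission fluorescence reading.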

Compound | Potency [1] | Potency [2] | Potency [3] | Potency [4] | Potency [5] | Potency [6] | Potency [7] | Potency [8] | Potency [9] | Potency [10]
CN1CCC(=C2c3ccccc3Sc3ccccc32)CC1 | inactive | inactive | inactive | inactive | inactive | inactive | 29.8 µM (active) | inactive |  | 
CN(C)CCOC(c1ccccc1)c1ccc(Br)cc1 (configuration not stated) |  | inactive | inactive | inactive | inactive | inactive | inactive | inactive |  | 
Cc1ccccc1S(=O)(=O)O | inactive | inactive | inactive | inactive | inactive | inactive | inactive |  | inactive | inactive
CCCCCCCCCCCCN1CCCCCC1=O | 30.9 µM (active) |  | 54.9 µM (active) | inactive | inactive | inactive | inactive |  |  | 
CCCOC(C(=O)OC1CCN(C)CC1)(c1ccccc1)c1ccccc1 | inactive | inactive | inactive | inactive | inactive | inactive | 13.3 µM (active) | inactive |  | 
C#C[C@]1(O)CC[C@H]2[C@@H]3CCc4cc(OC5CCCC5)ccc4[C@H]3CC[C@@]21C | inactive |  | 21.3 µM (active) | inactive | inactive | 29.8 µM (active) | 10.6 µM (active) |  |  | 
CCNc1cc(O)ccc1C | inactive | inactive | inactive | inactive | inactive | inactive |  | inactive | inactive | inactive
CC1=CC=C(C(C)C)CC1 | inactive | inactive | inactive | inactive | inactive | inactive |  | inactive | inactive | inactive
OCCN1CCN(CCCN2c3ccccc3C=Cc3ccccc32)CC1 | inactive | inactive | inactive | inactive | inactive | inactive |  | inactive | inactive | inactive
COCC(C)OC(C)=O (configuration not stated) | inactive | inactive | inactive | inactive | inactive | inactive |  | inactive | inactive | inactive
CC(C)(C)Cl | inactive | inactive | inactive | inactive | inactive | inactive |  | inactive | inactive | inactive
O=C(O)c1ccccc1Cl | inactive | inactive | inactive | inactive | inactive | inactive |  | inactive | inactive | inactive
O=C1CCC(=O)O1 | inactive | inactive | inactive | inactive | inactive | inactive |  | inactive | inactive | inactive
N=c1ccn2c(n1)O[C@H]1[C@H](O)[C@@H](CO)O[C@H]12 | inactive |  | inactive | inactive | inactive | inactive |  | inactive | inactive | inactive
C[C@@H]1C[C@H]2[C@@H]3CCC4=CC(=O)C=C[C@]4(C)[C@@]3(F)[C@@H](O)C[C@]2(C)[C@@]1(O)C(=O)COC(=O)c1ccncc1 | inactive | inactive | inactive | inactive | inactive | inactive |  | inactive | inactive | inactive
CCCCCCCCCCCc1ccccc1 | inactive | inactive | inactive | inactive | inactive | inactive |  | inactive | inactive | inactive
CCCCCCCCCc1ccc(OCCOCCO)cc1 | 20.5 µM (active) | 18.3 µM (active) | inactive | inactive | inactive | inactive | 5.11 µM (active) |  |  | 
CC1OC(=O)C(C)OC1=O (configuration not stated) | inactive | inactive | inactive | inactive | inactive | inactive |  | inactive | inactive | inactive
CCC(CC)Nc1ccc(C)c(C)c1 |  | inactive | inactive | inactive | inactive | inactive | inactive |  |  | 
C[C@H](CCC(=O)O)[C@H]1CC[C@H]2[C@@H]3CC[C@@H]4C[C@H](O)CC[C@]4(C)[C@H]3C[C@H](O)[C@]12C |  |  | inactive | inactive | inactive | inactive |  | inactive |  | 
CCOC(=O)C(F)(F)F | inactive |  | inactive | inactive | inactive | inactive |  | inactive | inactive | inactive
CCOc1ccc(O)cc1 |  |  | inactive | inactive | inactive | inactive |  | inactive | inactive | inactive
OC[C@H]1O[C@@H](OCCc2ccc(O)cc2)[C@H](O)[C@@H](O)[C@@H]1O | inactive | inactive | inactive | inactive | inactive | inactive |  | inactive | inactive | inactive
C/C=C(/C(=C/C)c1ccc(OC(C)=O)cc1)c1ccc(OC(C)=O)cc1 |  | inactive | inactive | inactive | inactive | inactive | inactive |  |  | 
CC1(c2ccccc2)OC(C(=O)O)=CC1=O (configuration not stated) | inactive |  | inactive | inactive | inactive | inactive |  | inactive | inactive | inactive
C=C(C)C(=O)OCC | inactive | inactive | inactive | inactive | inactive | inactive |  | inactive | inactive | inactive
